Eight compounds from PubChem BioAssay (NCI) can be followed below.

Test systems include SR leukemia; RPMI-8226 leukemia; OVCAR-8 ovarian; OVCAR-5 ovarian; OVCAR-4 ovarian; SK-OV-3 ovarian; IGROV1 ovarian; OVCAR-3 ovarian; HS 578T breast; NCI/ADR-RES ovarian; T-47D breast; BT-549 breast; MDA-MB-435 melanoma; SW-620 colon; MCF7 breast; HCT-116 colon; HCC-2998 colon; KM12 colon.
What all share (assay): NCI-60 one-dose screen, 48 h (100 = growth as untreated, 0 = no growth, -100 = all killed)
Common to all, as to conditions: 10 µM unless noted

Where “and” joins values, the source holds several entries; their conditions need not be identical. Equal values may be shown once. The panel holds about 83,000 compounds, 20% with a hit somewhere; the sample as a whole holds those more often.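 Interpretation: 100, growth as untreated; towards 0, rising growth inhibition; 0, no net growth; 0 to -100, cell death. Compounds scoring below 10 were considered active.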 A number with no mark means an inactive call. Calls of active or inactive are those of the source.

For `Cn1cc(-c2csc(-c3cn(CCOC(N)=O)c4ccccc34)n2)c2cccnc21`, the growth with SR leukemia was 20.3%; with RPMI-8226 leukemia it was 74.1%; with OVCAR-8 ovarian, 89.4%; with OVCAR-5 ovarian it was 104%; in the test on OVCAR-4 ovarian it was 102%; with SK-OV-3 ovarian, 95.2%. Moreover, the growth with IGROV1 ovarian is 77.7%; with OVCAR-3 ovarian, 94.9%; with HS 578T breast, 92.6%; in the test with NCI/ADR-RES ovarian, 82.9%; with T-47D breast, 45.8%; with BT-549 breast it was 79.5%. Also, the growth in the test with MDA-MB-435 melanoma was 8.15% (active); with SW-620 colon, 67.9%; in the test with MCF7 breast it was 58.2%; with HCT-116 colon, 86.5%; in the test on HCC-2998 colon, 90.4%; in the test on KM12 colon, 67%.
On to `COc1ccc(C(CC(=O)c2ccc3c(c2)OCO3)C(=O)O)cc1OC` (centres undefined), for which the growth in the test on SR leukemia was 116% and 90.8%; with RPMI-8226 leukemia, 103% and 96.1%; in the test with OVCAR-8 ovarian, 107% and 106%; in the test with OVCAR-5 ovarian, 118% and 99.9%; in the test with OVCAR-4 ovarian it was 132% and 108%; in the test on SK-OV-3 ovarian, 113% and 105%. For the same compound, the growth was 131% and 106% in the test with IGROV1 ovarian; 119% and 102% in the test with OVCAR-3 ovarian; 94.8% and 121% in the test on HS 578T breast; 106% and 98.5% in the test with NCI/ADR-RES ovarian; 104% and 91.9% in the test on T-47D breast; 115% and 106% in the test on BT-549 breast. Also, the growth is 108% and 102% with MDA-MB-435 melanoma; 100% and 108% in the test on SW-620 colon; 100% and 96.6% in the test on MCF7 breast; 119% and 97.1% in the test on HCT-116 colon; 104% and 105% in the test on HCC-2998 colon; 110% and 95.7% with KM12 colon.
For the compound `COc1cc(NC2CCCCC2O)c2nc(-c3ccc(Cl)cc3)ccc2c1` (centres undefined), the growth in the test on SR leukemia is -4.63% (active); with RPMI-8226 leukemia, 58.3% and 34.2%; with OVCAR-8 ovarian, 85.5% and 90.1%; in the test on OVCAR-5 ovarian, 107% and 94.6%; in the test with OVCAR-4 ovarian, 75.6% and 76.7%; in the test with SK-OV-3 ovarian, 101% and 105%. In addition, the growth in the test on IGROV1 ovarian was 97.2% and 96%; in the test on OVCAR-3 ovarian it was 88.1% and 112%; in the test on HS 578T breast, 85.4% and 138%; with NCI/ADR-RES ovarian it was 84.5%; in the test on T-47D breast, 78.5% and 86.5%; with BT-549 breast, 108% and 97.5%. Further, the growth with MDA-MB-435 melanoma was 68.4% and 86.5%; with SW-620 colon, 78.9% and 86.7%; with MCF7 breast, 51.8% and 59.4%; in the test with HCT-116 colon, 69.6% and 77.2%; in the test on HCC-2998 colon, 91.8% and 93%; in the test on KM12 colon, 54.9% and 68.3%.
`COC(=O)/C=C1/SC(=Nc2ccc([N+](=O)[O-])cc2)N(CCc2c[nH]c3ccccc23)C1=O`: the growth in the test on SR leukemia is 1.73% (active); in the test with RPMI-8226 leukemia, 2.18% (active); in the test on OVCAR-8 ovarian, 42%; with OVCAR-5 ovarian, 112%; in the test on OVCAR-4 ovarian it was 66.2%; in the test with SK-OV-3 ovarian, 105%. Moreover, the growth in the test with IGROV1 ovarian is 62%; with OVCAR-3 ovarian, 43.1%; in the test on HS 578T breast, 63.5%; with NCI/ADR-RES ovarian, 66.9%; with T-47D breast, 46.5%; with BT-549 breast it was 60.8%. For the same compound, the growth in the test with MDA-MB-435 melanoma is 55.5%; in the test with SW-620 colon, 47.3%; with MCF7 breast, 20.1%; with HCT-116 colon it was 21.8%; with HCC-2998 colon, 78.3%; in the test on KM12 colon it was 66.4%.
In the case of `CCN(CC)CC#CCOC(=O)[C@]1(C)CCC[C@]2(C)c3ccc(C(C)C)cc3CC[C@@H]12`, the growth with SR leukemia was 79.3%; in the test on RPMI-8226 leukemia it was 21.3%; with OVCAR-8 ovarian it was 94.2%; with OVCAR-5 ovarian, 93.5%; in the test with OVCAR-4 ovarian, 71.3%; in the test with SK-OV-3 ovarian, 89.2%. The growth with IGROV1 ovarian was 86.2%; with OVCAR-3 ovarian it was 90.6%; in the test on HS 578T breast, 90.2%; with NCI/ADR-RES ovarian it was 84.5%; in the test on T-47D breast, 78.6%; in the test on BT-549 breast it was 92.7%. For the same compound, the growth with MDA-MB-435 melanoma was 91.6%; in the test on SW-620 colon it was 87.7%; in the test on MCF7 breast, 82.6%; in the test with HCT-116 colon it was 58.3%; with HCC-2998 colon it was 91.5%; with KM12 colon it was 85.3%.
On to `O=C(Nc1ccc2ccccc2c1)c1cc2ccccc2cc1O`, for which the growth in the test with SR leukemia is 82%; in the test with RPMI-8226 leukemia, 49.9%; in the test on OVCAR-8 ovarian, 102%; in the test on OVCAR-5 ovarian, 98.8%; with OVCAR-4 ovarian, 82.9%; with SK-OV-3 ovarian, 94.3%. Further, the growth was 59.8% in the test on IGROV1 ovarian; -0.789% (active) in the test with OVCAR-3 ovarian; 105% in the test with HS 578T breast; 87.6% in the test on NCI/ADR-RES ovarian; 83.3% in the test on T-47D breast; 81.5% with BT-549 breast. Moreover, the growth in the test on MDA-MB-435 melanoma is 103%; in the test with SW-620 colon, 103%; in the test with MCF7 breast, 65.9%; with HCT-116 colon, 92.3%; in the test on HCC-2998 colon, 107%; in the test with KM12 colon it was -36.8% (active).
Regarding `Cc1ccccc1SSc1ccccc1C`, the growth was 65.4% in the test on SR leukemia; 98.5% with RPMI-8226 leukemia; 84.1% in the test on OVCAR-8 ovarian; 75.5% in the test on OVCAR-5 ovarian; 94.5% in the test with OVCAR-4 ovarian; 96.9% in the test on SK-OV-3 ovarian. Besides, the growth is 84.6% in the test with IGROV1 ovarian; 120% in the test on OVCAR-3 ovarian; 97.7% in the test on HS 578T breast; 86.4% in the test on NCI/ADR-RES ovarian; 101% in the test with T-47D breast; 83.9% in the test with BT-549 breast. The growth in the test on MDA-MB-435 melanoma is 110%; in the test with SW-620 colon, 55%; with MCF7 breast it was 56.1%; in the test with HCT-116 colon it was 55%; in the test with HCC-2998 colon it was 128%; in the test with KM12 colon it was 96.9%.
For `BrC1=C(Br)C(Br)(Br)C(Br)=C1Br`, the growth with SR leukemia was 9.34% (active); with RPMI-8226 leukemia it was 20.8%; in the test with OVCAR-8 ovarian, 62.8%; in the test on OVCAR-5 ovarian, 97.2%; in the test on OVCAR-4 ovarian it was 104%; in the test with SK-OV-3 ovarian, 108%. Moreover, the growth with IGROV1 ovarian is 98.3%; in the test on OVCAR-3 ovarian, 104%; in the test on HS 578T breast, 118%; in the test on NCI/ADR-RES ovarian, 75.2%; in the test on T-47D breast, 77.9%; with BT-549 breast, 88.9%. Further, the growth is 75.6% in the test with MDA-MB-435 melanoma; 80.1% with SW-620 colon; 50% in the test on MCF7 breast; 65.1% with HCT-116 colon; 103% with HCC-2998 colon; 103% with KM12 colon.
